Source: PubChem (National Center for Advancing Translational Sciences (NCATS))
TSG101-PTAP inh = qHTS Assay for Iinhibitors of HIV-1 Budding by Blocking the Interaction of PTAP/TSG101; Tumor susceptibility gene 101 protein (Homo sapiens), Q99816; Fluorescence polarization, FITC-PTAP peptide / Tsg101 binding; Potency, µM (highest dose often 115 µM), for inactives: at the top dose activity change, negative = inhibition, hits mostly inhibitors; 340,000 tested, under 10 active; AID 493005, 2010; active means well fitted inhibition curve with a large enough effect in the main read-out, with a control signal flat, not every such curve was filed as active; inconclusive means small, poorly fitted or top-dose-only effect, or effect the other way, or a change in a side signal; inactive means no such curve, though single readings can be large or run the other way; further: potency means the concentration at half of the fitted maximal effect; % of control where 0% means no effect
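Fluorescence anisotropy tracks displacement of a FITC-tagged PTAP peptide (50 nM) from the Tsg101 binding domain (10 uM), following a 20 min room-temperature incubation at pH 7.5.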
Rango dissoc inh = qHTS Assay for Inhibitors of RanGTP induced Rango (Ran-regulated importin-beta cargo) - Importin beta complex dissociation | 340,000 compounds, 0.071% hits | Biochemical FRET Rango-importin beta, RanGTP-induced dissociation | AID 540253, 2011 | Potency, µM (highest dose often 46.1 µM), for the others: top-dose activity change, negative = inhibition; further: potency means the concentration at half of the fitted maximal effect; % of control where 0% means no effect; nearly all actives have a fitted effect of over 45% in size
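Rango/importin beta premix (0.1/0.25 uM final), PBS + 1 mM DTT + 0.02% Tween-20 + 0.1% BSA; cpd 5 min RT; FRET pre-read; + RanGTP-RCC1 (0.6 uM Ran, 2 mM GTP, 0.2 uM RCC1); 45 min RT; FRET post-read, ex 430, em 486/530 nm.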
Mm-Cpn inhibitor = Inhibitors of TCP-1 ring complex (TRiC) of Methanococcus maripaludis (MmCpn): qHTS | purified Mm-Cpn ATPase, ADP Transcreener TR-FRET | Potency, µM (series often up to 76.9 µM), inactives show at the top dose activity, negative = inhibition, most hits filed as inhibitors | 330,000 compounds, 0.031% hits | AID 504842, 2011; active means well fitted inhibition curve with a large enough effect; inconclusive means small, poorly fitted or top-dose-only effect; further: potency means the concentration at half of the fitted maximal effect; on the % scale 0 is the no-effect control and ±100 the full control effect; nearly all actives have a fitted effect of over 80% in size
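Measured: ADP formation by purified Mm-CPN. Conditions: 25 nM protein, 10 uM ATP, Tris pH 7.4 with Mg2+, K+ and DTT, 37°C for 30 min. Detection: Transcreener HTRF after 30 min at room temperature.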
Rango complex inh = qHTS Assay for Inhibitors of Rango (Ran-regulated importin-beta cargo) - Importin beta complex formation. Importin subunit beta-1 (Homo sapiens), Q14974. Rango CFP/YFP FRET sensor + importin beta, 45 min. Potency, µM (series often up to 92.2 µM), for inactives: at the top dose inhibition of complex formation. 340,000 compounds, 0.031% hits;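 further: potency means the concentration at half of the fitted maximal effect; 0% = DMSO wells and 100% = buffer wells lacking importin beta; nearly all actives have a fitted effect of over 15% in size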
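FRET biosensor Rango (snurportin 1 IBB between N-terminal EYFP and C-terminal Cerulean), 50 nM in PBS/1 mM DTT/0.02% Tween-20/0.1% BSA, preincubated 5 min RT with compound; 0.125 microM importin beta added, 45 min RT, CFP/YFP FRET ratio read.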
DRD3 antagonist = qHTS of D3 Dopamine Receptor Antagonist: qHTS; D(3) dopamine receptor (Homo sapiens), P35462; D3R cells, DiscoveRx beta-arrestin luminescence, antagonist mode; active compounds read low; max response, negative = inhibition, %; 360,000 compounds, 2.5% hits; AID 652054, 2013; in the data active means max response below about -50%; inconclusive means no clear call, values can overlap the other calls; further: on the % scale 0 is the no-effect control and ±100 the full control effect
Target sequence (P35462 whole entry, looked up): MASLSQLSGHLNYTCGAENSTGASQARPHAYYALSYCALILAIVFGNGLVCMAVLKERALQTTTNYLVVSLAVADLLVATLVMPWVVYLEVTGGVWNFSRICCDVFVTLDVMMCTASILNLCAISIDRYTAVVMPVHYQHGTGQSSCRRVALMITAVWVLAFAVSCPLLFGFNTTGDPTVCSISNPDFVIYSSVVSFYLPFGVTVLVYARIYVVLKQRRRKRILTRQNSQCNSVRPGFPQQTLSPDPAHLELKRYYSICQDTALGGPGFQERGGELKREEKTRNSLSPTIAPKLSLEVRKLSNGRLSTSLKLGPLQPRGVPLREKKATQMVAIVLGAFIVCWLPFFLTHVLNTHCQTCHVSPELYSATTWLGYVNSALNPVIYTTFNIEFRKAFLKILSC
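Cells plated overnight at 1500 cells/well, then exposed to library compounds with dopamine controls for 90 minutes at 37 degrees C. DiscoveRx reagent added for 30–60 minutes at room temperature; luminescence read, quantitative HTS format.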
D3 ag = qHTS of D3 Dopamine Receptor Agonist: qHTS | D(3) dopamine receptor (Homo sapiens), P35462 | D3R DiscoveRx beta-arrestin cells, luminescence, 90 min | max activation, % | 410,000 compounds, 0.58% hits | AID 652048, 2013; in the data active means max activation above about 30%; further: 0% is about no effect
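Cells at 1500/well, incubated overnight, then treated with pinned compounds (dopamine as control) for 90 min at 37 degrees C. DiscoveRx reagent added for 30 - 60 minutes at room temperature; luminescence read.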
The depositor's hits bear a star; ? = inconclusive; . = no result shown; [ ] = remark or other dose. The list is not random: actives were taken first. Their share in the collection is about 2.9%. Unless noted, the call rests on the fitted dose curve.

SMILES	TSG101-PTAP inh	Rango dissoc inh	Mm-Cpn inhibitor	Rango complex inh	DRD3 antagonist	D3 ag
COc1ccc2nc(Sc3c([N+](=O)[O-])nc(C)n3Cc3ccccc3)[nH]c2c1	-18%	-4%	-1%	1%	-75*	-10
CCCCN(C)C(=O)CN1C(=O)CCn2nc(-c3cn(C)c4ccccc34)cc21	.	.	.	.	.	-14
Cc1[nH]n(-c2ccccc2)c(=O)c1/C=N/n1c(C)nc2ccccc2c1=O	1%	-15%	-2%	-2%	-52*	4
c1ccc2c(c1)Sc1ccccc1N2CCN1CCCC1	.	.	.	.	.	-10
Cc1cccc(NC(=O)/C=C/c2ccc([N+](=O)[O-])s2)c1	-2%	2.1µM*[inhibitor]	0%	?	?	-6
CC1CN(CCOc2cccc(Oc3ccccc3)c2)CC(C)O1 (stereo unspecified)	0%	-3%	2%	-3%	-23	-23
COc1cc(Cl)c(C)cc1NC(=O)CCCN1C(=O)C(c2ccccc2)Oc2cccnc21 (stereo unspecified)	.	.	.	.	.	-4
OCCCCNCc1ccc(OCc2ccc(Cl)cc2)cc1	-4%	-11%	1%	-1%	-18	-14
CCn1cc2nc(SCc3cccc(C(F)(F)F)c3)n(Cc3ccc(Cl)cc3)c(=O)c2n1	.	.	.	.	.	-8
COc1ccccc1N1CCN(CCCCN2C(=O)c3ccccc3C2=O)CC1	-2%	-3%	.	-4%	-107*	-7
O=C(NCCc1ccccc1)C1Cc2c(-c3ccccc3)ccnc2O1 (stereo unspecified)	.	.	.	.	-67*	-10
CCn1nnnc1SCC(=O)NNC(=O)C1CCCCC1	-3%	1%	-1%	0%	-80*	-3
COc1ccc(NC(=O)c2cc(-c3ccccc3)nc3c2c(C)nn3-c2ccccc2)c(OC)c1	1%	-5%	-1%	2%	33	2
COc1cc(/C=C2\CC/C(=C\c3cc(OC)c(OC)c(OC)c3)C2=O)cc(OC)c1OC	-2%	?	-2%	?	-4	-8
CN(CC(=O)Nc1ccc(Cl)cc1F)S(=O)(=O)c1ccc2c(c1)n(C)c(=O)c(=O)n2C	.	.	.	.	.	-2
CC1(C)CC(=O)C=C(c2ccc(OC(F)(F)F)cc2)C1	1%	-9%	-8%	1%	0	0
CCOCC(=O)Nc1c(C(=O)Nc2ccc(OC)cc2OC)oc2ccccc12	-3%	1%	0%	-2%	39	73*
CCOC(=O)C(=Cc1ccc(Br)cc1)C(=O)OCC	-13%	4%	-1%	4%	-108*	-17
Cc1[nH]nc2nc(SCC(=O)NCC3CCCO3)n(-c3ccc(Br)cc3)c(=N)c12 (stereo unspecified)	0%	12%	-3%	5%	-50*	6
CCOc1cc(/C=C(/NC(C)=O)C(=O)O)cc(Cl)c1OCc1ccc(Br)cc1	-2%	-1%	3%	2%	13	2
O=C(O)[C@@H]1C[C@H](CP(=O)(O)O)CCN1	.	.	.	.	.	7
CCOC(=O)/C(=C\c1cccc(O)c1)c1nc2sc(C)c(C)c2c(=O)[nH]1	0%	-4%	1%	1%	-58*	-32
CC(C)(C)OC(=O)CNC(=O)c1[nH]cnc1C(=O)Nc1ccc(CNC(=O)OC(C)(C)C)cc1	-2%	3%	-2%	5%	142	9
CCOc1cc(CNc2ccc(N3CCCCC3)cc2)cc(Br)c1OCC(=O)NC(C)(C)C	-4%	-11%	-2%	0%	-21	-10
CCOCN(C(=O)Cn1c(CC(C)C)nc2ccccc21)c1c(C)cccc1CC	.	.	.	.	.	1
SMILES	TSG101-PTAP inh	Rango dissoc inh	Mm-Cpn inhibitor	Rango complex inh	DRD3 antagonist	D3 ag
CCSc1ccccc1C(=O)Nc1ccc(-c2nc3ccccc3s2)c(O)c1	.	.	.	.	.	-19
CCN(CC)S(=O)(=O)c1ccc(NCc2ccccc2)nc1	-8%	-8%	0%	-1%	14	33*
CC(C)C[C@@H](CNCC(=O)[C@H](C)NC(=O)c1[nH]cnc1C(=O)N[C@@H](C)CN)NC(=O)c1nc[nH]c1C(=O)N[C@@H](CC(=O)O)C(=O)O	-1%	15%	.	-1%	-12	32*
CCN(CC)C(=O)CSC1=Nc2ccccc2C2=NC(c3ccccc3)C(=O)N12 (stereo unspecified)	-5%	23%	0%	-4%	-62*	0
COc1ccc(/C=C/C(=O)c2ccc([N+](=O)[O-])o2)cc1OC	-2%	9%	-1%	?	?	-29
Cc1ccc(C)c(N2CCN(CCCNC(=O)Cn3cc4c(n3)CCCCC4)CC2)c1	0%	-7%	0%	2%	-96*	-13
O=C(CCCCn1c(=O)c2ccccc2n(Cc2ccccc2)c1=O)NC1CCN(Cc2ccccc2)CC1	-8%	-9%	2%	0%	-58*	-20
CCCCCn1c(=S)[nH]c2cc(C(=O)N3CCCC3)ccc2c1=O	0%	3%	-4%	-1%	3	-2
COc1cccc(OCc2ccc(Cn3nc(NC(=O)NCCc4ccc(OC)c(OC)c4)c4ccccc43)cc2)c1	.	.	.	.	-108*	-22
COc1ccc(-c2nn(C)c3sc(C(=O)NCCN(C)C)cc23)cc1OC	-5%	15%	-1%	0%	2	-2
CCc1nn2c(=O)c(S(=O)(=O)Nc3ccc(OC)c(Cl)c3)c(C)nc2s1	.	.	.	.	.	5
Cn1c(=O)n(Cc2ccc(F)cc2)c(=O)c2c1nc1n2CCCN1C1CCCCC1	-5%	-15%	-1%	4%	-99*	1
COc1ccc(NC(=O)Nc2cccc3ccccc23)c(OC)c1	3%	2%	-2%	-1%	-1	-6
C[C@H]1CN([C@@H](C)CO)C(=O)CCCn2nncc2CO[C@@H]1CN(C)Cc1ccc2c(c1)OCCO2	.	.	.	.	-24	-5
COc1ccccc1N1CCN(CC(O)COc2c(OC)cccc2OC)CC1 (stereo unspecified)	-6%	21%	-3%	-1%	-99*	-7
CCOC(=O)N1CCN(c2c(NC3CCN(Cc4ccccc4)CC3)c(=O)c2=O)CC1	-2%	14%	-6%	4%	-51*	-22
Cc1c(Cc2c(C)n(C)n(-c3ccccc3)c2=O)c(=O)n(-c2ccccc2)n1C	-5%	1%	0%	2%	1	2
CSc1cccc(CN2CCC(CCC(=O)NC3CC3)CC2)c1	0%	14%	0%	-1%	?	-6
